A549 tox: counter-screen for Nrf2 inhibitors: cytotoxicity in A549 cells | A549 ARE-Fluc cells, CellTiter-Fluor viability, 18-24 h | Potency, µM (doses to about 46 µM), without a hit: top-dose activity change, negative = cytotoxicity, hits mostly inhibitors | 390,000 compounds, 0.16% hits | AID 504648; further: on the % scale 0 is the no-effect control and ±100 the full control effect
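A549 ARE-Fluc cells in 5% FBS OPTI-MEM, 5000 cells/well, rested 2 h then exposed to compounds in concentration-response for 18-24 h at 37 °C. Viability by CellTiter-Fluor fluorescence (Ex 405/Em 525) after 30 min; luciferase luminescence (BugLite, 15 min, RT) read afterwards.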
TrxR1 inh: inhibitors of rat thioredoxin reductase 1 | O89049 | recombinant rTrxR1, NADPH fluorescence consumption, selenite substrate | Potency, µM (doses to about 114 µM), inactives show at the top dose activity change, negative = inhibition, most hits filed as inhibitors | 390,000 compounds, 1% hits | AID 588453; further: on the % scale 0 is the no-effect control and ±100 the full control effect; nearly all actives have a fitted effect of over 65% in size
Target sequence (O89049 whole entry, looked up): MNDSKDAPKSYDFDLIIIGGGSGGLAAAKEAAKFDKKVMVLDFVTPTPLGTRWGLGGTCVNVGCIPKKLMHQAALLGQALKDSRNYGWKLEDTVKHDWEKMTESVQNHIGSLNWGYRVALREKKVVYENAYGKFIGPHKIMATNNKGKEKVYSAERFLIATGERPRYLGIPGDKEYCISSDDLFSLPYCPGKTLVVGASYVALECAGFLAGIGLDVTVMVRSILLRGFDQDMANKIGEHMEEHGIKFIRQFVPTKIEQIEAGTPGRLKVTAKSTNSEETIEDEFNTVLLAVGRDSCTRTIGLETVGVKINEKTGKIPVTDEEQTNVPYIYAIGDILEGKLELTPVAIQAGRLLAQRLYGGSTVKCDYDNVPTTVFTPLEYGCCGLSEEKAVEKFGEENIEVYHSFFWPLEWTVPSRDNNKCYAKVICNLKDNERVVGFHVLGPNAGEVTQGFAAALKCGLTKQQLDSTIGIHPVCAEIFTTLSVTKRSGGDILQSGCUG
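Rat TrxR1 (90 nM in the dispensed reagent) was pre-reduced with 400 uM NADPH for 5 min at room temperature, then incubated with compound for 15 min. After 400 uM selenite was added, NADPH fluorescence (Ex 340/Em 450 nm) was followed for 8 min.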
Mito fusion act: blocks mitochondrial division or promotes mitochondrial fusion; S. cerevisiae fusion-defective mutant growth rescue, CellTiterGlo 48 h; Potency, µM (doses to about 46.1 µM), inactives show at the highest dose growth rescue (activation), most hits filed as activators; 320,000 compounds, 0.23% hits; further: % of control where 0% means no effect; nearly all actives have a fitted effect of over 45% in size
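S. cerevisiae fusion-defective temperature-sensitive mutants (e.g. fzo1-1, mgm1-5) grown 48 h at 37C in YPEG (ethanol/glycerol non-fermentable) medium with 23 nl compound per well; growth rescue read as CellTiterGlo luminescence.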
TrxR1 substrate: rat thioredoxin reductase 1 substrate activity; 390,000 compounds, 0.01% hits; purified TrxR1 substrate turnover, NADPH consumption readout; AID 588456; Potency, µM (highest dose often 114 µM), for the others: at the top dose activity change, negative = substrate turnover; further: on the % scale 0 is the no-effect control and ±100 the full control effect; nearly all actives have a fitted effect of over 50% in size
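Rat TrxR1, dispensed at 90 nM, was prereduced with 400 uM NADPH (final) for 5 min at ~22 deg C, then incubated with compound 15 min before 400 uM selenite. A first-read NADPH fluorescence drop versus no-compound background flagged substrates.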
Nrf2 inh: inhibitors of Nrf2 signaling; 360,000 compounds, 2.1% hits; A549 ARE-Fluc reporter, luciferase luminescence, 18-24 h; Potency, µM (doses to about 46 µM), without a hit: at the highest dose activity change, negative = inhibition, usual class: inhibitors; further: on the % scale 0 is the no-effect control and ±100 the full control effect; nearly all actives have a fitted effect of over 60% in size
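Cells were seeded and rested 2 h, then exposed to compounds for 18-24 h. CellTiter-Fluor was read first as a viability measure. BugLite was added 15 min before the final luminescent read of ARE-luciferase activity in A549 cells.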
IDH1 R132H inh: human IDH1 R132H inhibition. 390,000 compounds, 0.093% hits. Potency, µM (titrated, usually from 76.6 µM), for inactives: top-dose activity change, negative = inhibition, actives largely listed as inhibitors. IDH1-R132H enzyme, NADPH consumption, diaphorase/resazurin fluorescence. AID 602179; further: on the % scale 0 is the no-effect control and ±100 the full control effect; nearly all actives have a fitted effect of over 65% in size
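IDH1-R132H (0.5 ug/mL) preincubated 30 min with compound, then NADPH (0.016 mM) and alpha-KG (2 mM) added; 80 min at RT, pH 7.5. Remaining NADPH coupled via diaphorase/resazurin to fluorescence (540/590 nm); concentration-response curves normalized to no-enzyme control.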
* hit, by the source's call; ? = inconclusive; . = not tested or not shown; [ ] = another dose, or the depositor's remark. Most compounds without a hit are left out; they make up all but 3.1% or so of the library. The call rests on the fitted dose curve; in most records, active means well fitted curve in the direction sought with a large enough effect; inconclusive means small, poorly fitted or top-dose-only effect, or another doubt; inactive means no such curve, though single readings can be large; an effect the other way counts as inactive or inconclusive. Potency means the concentration at half of the fitted maximal effect.

SMILES	A549 tox	TrxR1 inh	Mito fusion act	TrxR1 substrate	Nrf2 inh	IDH1 R132H inh
CN(C(=O)c1cccc(NC(=O)Cc2cccc([N+](=O)[O-])c2)c1)C1CCCC1	-2%	10%	.	1%	10µM*	-1%
S=C(NC1CCCCC1)N1CCOCCOCCN(C(=S)NC2CCCCC2)CCOCCOCC1	?	12%[57.1 µM]	9%	2%[57.1 µM]	16µM*	0%
O=S(=O)(NCc1ccccc1)c1ccc(S(=O)(=O)NCC2CCCO2)cc1 (stereo unspecified)	9%	1.4µM*	2%	-5%[57.1 µM]	2%	0%
COc1cc(OC)cc(-c2nnc(SCC(=O)N3CCC(C)CC3)o2)c1	1%	11%	.	-1%	-27%	-8%
Cc1cc(C)c(S(=O)(=O)NCC(c2ccco2)S(=O)(=O)c2ccccc2)c(C)c1 (stereo unspecified)	-2%	4%[57.1 µM]	.	6%[57.1 µM]	.	12%
CCN(C(=O)c1cn(-c2ccc(OC)cc2)c(=O)c2ccccc12)c1cccc(Cl)c1	5%	0%	.	-7%	-22%	?
COC(=O)c1c(NC(=O)CN2CCC3(O)CCCCC3C2c2ccc(F)cc2)sc(C)c1C (stereo unspecified)	-15%	-2%	30%	-8%	?	5%
O=S(=O)(Nc1ccc2cn[nH]c2c1)c1ccc(Cl)cc1	0%	11%	26%	-4%	?	13%
Cc1ccc(NC(=O)CSc2nc3c(c(=O)[nH]2)CN(Cc2ccccc2)CC3)cc1Cl	-19%	26%	.	9%	-1%	-18%
C(=C\c1cnc2ccccc2n1)/c1ccc2c(c1)OCO2	.	25%	.	5%	.	.
Cc1ccc2nc(N/N=C\c3ccc([N+](=O)[O-])o3)nc(-c3ccccc3)c2c1	23µM*	?	0%	-11%[57.1 µM]	?	-7%
Cc1cc2nccc(/C=C/c3ccc(N(C)C)cc3)c2cc1C	.	-14%	.	-11%	.	.
CCOc1cc(CNc2ccc(O)cc2)ccc1OCc1ccc(Cl)cc1Cl	-18%	28µM*	?	-21%	?	20%
CCOC(=O)c1[nH]c(C)c(C(=O)NCCc2ccccc2)c1C	-2%	9%	.	-1%	-8%	12%
O=C(CCl)Nc1cc(S(=O)(=O)N2CCCCCC2)ccc1Cl	-27%	7.9µM*	18%	-11%	?	0%
Cc1nn(-c2ccc(N3CCCCC3)nn2)c(C)c1CCC(=O)NCc1ccccc1	-1%	14%[57.1 µM]	.	2%[57.1 µM]	24%	-11%
O=C(Oc1ccc(N(C(=O)c2ccncc2)S(=O)(=O)c2cccs2)cc1)c1ccncc1	-10%	40µM*	-9%	3%	-3%	7%
N#CC(C#N)=C1C=CC=CN1/C(=C\c1ccccc1)C(=O)c1cccs1	1%	0.45µM*	15%	9%	-11%	-15%
COc1ccc(-c2csc(NC(=O)C3=NN(c4ccccc4)C(=O)CC3)n2)cc1	?	9%	6%	-2%	21µM*	18%
O=C(COc1ccc(Cl)cc1Cl)NCCN1CCCCC1	.	.	.	.	.	7%
O=[N+]([O-])c1nn(-c2ccc3c(c2)OCCO3)n(O)c1=NC1CCN(Cc2ccccc2)CC1	-11%	-4%	-5%	-6%	12%	-1%
O=C(N/N=C/c1cccc(O)c1)c1ccc2c(c1)OCCO2	1%	34%	17%	2%	0.41µM*	-2%
O=C(Nc1ccc(Br)cc1F)c1ncoc1-c1ccco1	6%	6%[57.1 µM]	.	4%[57.1 µM]	.	-2%
CS(=O)(=O)c1ccc(S(=O)CC(=O)OCc2ccccc2)c([N+](=O)[O-])c1 (stereo unspecified)	?	2.8µM*	6%	6%[57.1 µM]	18µM*	-2%
COC(=O)c1ccc(/C=C/c2c(-c3ccc(OC)cc3)oc3ccccc23)cc1	-21%	33%	6%	82%	?	-6%
SMILES	A549 tox	TrxR1 inh	Mito fusion act	TrxR1 substrate	Nrf2 inh	IDH1 R132H inh
COc1cc(OC)c(/C=C/c2ccc3ccccc3[n+]2[O-])c(OC)c1	.	1%	.	-1%	.	.
Cc1ccc(SCC2=NN(c3nc(C)cc(C)n3)C(=O)C2)cc1	7%	-12%[57.1 µM]	3%	5%[57.1 µM]	7%	15%
CCCc1nc([N+](=O)[O-])c(S(=O)(=O)c2ccccc2)n1CC(C)C	-12%	2.8µM*	17%	-3%	1%	2%
Nc1c(C2CCCCC2)c(=O)on1C(=O)c1ccccc1	1%	45µM*	.	-1%	10%	-1%
O=C(COC(=O)c1ccccc1)Nc1cccc(S(=O)(=O)NC2=NCCCCC2)c1	-1%	-8%	-6%	-7%	17%	3%
COc1cccc(C2c3c(ncn(-c4ccc(-c5ccccc5)cc4)c3=N)Oc3ccc4ccccc4c32)c1 (stereo unspecified)	-3%	.	.	.	?	.
C[C@@H](CO)[C@H](/C=C/c1ccccc1)CCO[Si](c1ccccc1)(c1ccccc1)C(C)(C)C	-1%	18%	.	-2%	19%	.
O=C(c1ccc2c(c1)N(Cc1ccc(F)cc1)C(=O)c1ccccc1S2=O)N1CCC(Cc2ccccc2)CC1 (stereo unspecified)	-24%	35%	.	2%	23µM*	5%
CCOc1ccc(-n2c(SCC(=O)c3ccccc3)nc3c([nH]c4ccccc43)c2=O)cc1	16%	21%[57.1 µM]	.	8%[57.1 µM]	.	9%
CCOC(=O)C1CCCN(S(=O)(=O)c2ccc3c(c2)CCN3C(=O)CC)C1 (stereo unspecified)	0%	6%	.	-1%	9.2µM*	-11%
Cc1ccc(S(=O)(=O)N(C)C)cc1NC(=O)c1cc(C(C)(C)C)nn1Cc1ccccc1	5%	5%	1%	-10%	10µM*	3%
Cn1c(=O)c2c(nc(CN3CCCCC3)n2Cc2c(F)cccc2Cl)n(C)c1=O	3%	15%[57.1 µM]	-7%	9%[57.1 µM]	8%	-13%
O=C(Cc1ccc(Cl)cc1Cl)Nc1ccncc1	3%	29%	-10%	5%	16µM*	-4%
CC(=O)N1CCc2c(sc3c2c(=O)n(Cc2ccccc2)c(=O)n3Cc2cccc(Cl)c2)C1	-21%	27%	.	-2%	21µM*	-22%
CCc1nnc(NC(=O)c2ccc(-c3ccc(C(C)=O)cc3)o2)s1	0%	14µM*	-6%	8%	-20%	2%
CCOc1ccccc1NC(=O)Cn1nc2c3cc(F)ccc3n(Cc3cccc(C)c3)cc-2c1=O	7%	12%	.	1%	?	21%
CCN(CC)c1ccc(NC(=O)C2CCCN(S(=O)(=O)c3ccc4c(c3)oc(=O)n4C)C2)c(C)c1 (stereo unspecified)	5%	15%	.	-4%	-12%	4%
Cc1ccc(N(C)S(=O)(=O)c2cccc(C(=O)Nc3nc4ccccc4[nH]3)c2)cc1	-10%	1%	20µM*	-1%	?	3%
O=[n+]1c2c(n([O-])c3cc(Br)ccc31)CCCC2	0%	-20%	5%	-14%	-24%	7%
Cc1cc(NS(=O)(=O)c2ccc(NC(=S)NC(=O)c3ccncc3)cc2)no1	0%	-16%	1%	-6%	9%	-5%
Cc1ccc(NC(=O)c2cc(=O)c3ccccc3o2)cc1S(=O)(=O)N1CCCCC1	-20%	18%[57.1 µM]	2%	-7%[57.1 µM]	16µM*	2%

Bioassay records: PubChem, National Center for Advancing Translational Sciences (NCATS)
